Inhibition of aptamer binding data for 27 compounds are collected here from PubChem BioAssay AID488847 (NMMLSC, 2010).

The structures appear in SMILES notation. About 1,900 (0.58%) of roughly 330,000 compounds were called active. Only a selection was taken, and actives are over-represented in it overall. A number with no mark means an inactive call.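 The calls were made as follows: active = inhibition of aptamer binding above 40%, roughly 3 SD of noise, on plates passing a quality check; inactive = the rest.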

The target of the test is Beta-adrenergic receptor kinase 1 (Homo sapiens) (UniProt P25098). Description: compounds blocking aptamer binding on GRK2 – biochemical, human GRK2, bead flow cytometry, HTS, primary screen (AID 488847).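 Also: median bead fluorescence of bound FAM aptamer so fluorescent compounds give negative values.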 Conditions: FAM-aptamer displacement from GRK2, at 10 µM, active compounds read high. On the technique in general: In flow cytometry, cells or beads pass a laser one at a time.
Chain of Beta-adrenergic receptor kinase 1 (Homo sapiens) (P25098 whole entry, looked up): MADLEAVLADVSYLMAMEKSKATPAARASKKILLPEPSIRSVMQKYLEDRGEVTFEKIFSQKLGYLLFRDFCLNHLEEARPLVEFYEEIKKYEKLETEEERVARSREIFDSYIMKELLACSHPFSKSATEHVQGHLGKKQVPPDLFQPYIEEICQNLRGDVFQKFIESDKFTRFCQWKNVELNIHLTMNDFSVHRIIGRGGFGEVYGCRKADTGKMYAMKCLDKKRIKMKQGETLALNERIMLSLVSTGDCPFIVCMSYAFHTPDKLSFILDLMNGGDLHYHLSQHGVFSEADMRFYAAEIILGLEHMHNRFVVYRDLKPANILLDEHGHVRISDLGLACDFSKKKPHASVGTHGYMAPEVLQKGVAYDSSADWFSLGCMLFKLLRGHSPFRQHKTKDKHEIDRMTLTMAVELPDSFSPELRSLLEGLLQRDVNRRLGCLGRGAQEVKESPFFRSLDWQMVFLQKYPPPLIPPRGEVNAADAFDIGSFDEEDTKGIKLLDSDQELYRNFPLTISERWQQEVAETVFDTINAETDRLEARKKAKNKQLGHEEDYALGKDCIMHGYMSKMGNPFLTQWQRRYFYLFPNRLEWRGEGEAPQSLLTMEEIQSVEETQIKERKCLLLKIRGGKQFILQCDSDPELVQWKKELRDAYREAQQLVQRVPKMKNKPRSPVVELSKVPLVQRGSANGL
As to `O=C(NCc1cccc(Cl)c1)C1CCC(=O)N(C2CC2)C1` (configuration not stated), the inhibition of aptamer binding is 30%. As for `Cc1nc(Nc2ccc(S(=O)(=O)N3CCCC3)cc2)c2nnn(Cc3ccccc3)c2n1`, the figure is 0%. As for `CCCc1nc2ccccc2c(=O)n1NC(=O)c1c(O)c2ccccc2[nH]c1=O`, the figure is 92% (active). As for `CN(Cc1ccccc1)C(=O)c1cccc(C(=O)N(C)Cc2ccccc2)c1`, the figure is 49% (active). Consider `CCSc1nc(O)c(C(c2cccc(OC)c2)c2c(O)nc(SCC)[nH]c2=O)c(=O)[nH]1`, for which the inhibition of aptamer binding was 9%. For the compound `CCN1C(=O)[C@H]2[C@@H](c3ccc(-c4ccc(OC)cc4)cc3)N[C@@](Cc3ccccc3)(C(=O)OC)[C@H]2C1=O`, the inhibition of aptamer binding is 43% (active). As for `Cc1ccc(Nc2nc(N)nc(CN3CCN(Cc4ccccc4)CC3)n2)cc1Cl`, the figure is 1%.

For `COc1ccc(S(=O)(=O)N2CN(CCc3ccc(OC)c(OC)c3)c3nc4ccccc4nc32)cc1`, the inhibition of aptamer binding was 3%. As for `COc1cccc2c1OCC(C(=O)NCc1ccc(Cl)cc1Cl)=C2`, the inhibition of aptamer binding is 0%. The value for `C[C@H](NS(=O)(=O)c1ccc(Cl)cc1)C(=O)OCC(=O)N1CCOCC1` was 8%.

As for `O=C(NCC12CC3CC(C1)CC(CNC(=O)N1CCCC1)(C3)C2)N1CCCC1`, the inhibition of aptamer binding was 54% (active). The value for `O=C(N1CCCC1)C12CC3CC(C1)CC(C(=O)N1CCCC1)(C3)C2` was 3%; that for `Cc1cc(OCC(=O)N(C)c2c(N)n(Cc3ccccc3)c(=O)[nH]c2=O)c(C(C)C)cc1Cl` was 1%. As for `COc1ccc(C(=O)NCCNc2ccc([N+](=O)[O-])cn2)cc1`, the figure is 45% (active). As for `Cn1c(=O)[nH]c(=O)c2c1nc(N1CCN(CCO)CC1)n2CCSc1nc2ccccc2s1`, the figure is 0%. For the compound `O=C(N/C(=C/c1ccc(Cl)cc1)C(=O)N1CCCCC1)c1ccco1`, the inhibition of aptamer binding was 0%.

`CC(OC(=O)/C=C/c1ccccc1)C(=O)NC1CCCCC1C` (configuration not stated): the inhibition of aptamer binding was 0%. `CCOC(=O)c1cc2c(ccn2C)n1CC(=O)N1CCC(C)CC1`: the inhibition of aptamer binding is 1%. For `COc1cccc(OC)c1C(=O)Nc1ccc(Cc2ccncc2)cc1`, the inhibition of aptamer binding is 55% (active). The value for `O=C(N/N=C/C=C/c1ccco1)c1cccs1` was 7%; that for `CCC(C)(C(=O)NC1CCCC1)N(C(=O)CNC(C)=O)c1ccc(C)cc1` (configuration not stated) was 3%; that for `O=C(Oc1ccc2c(c1)CCC2)N1CCOCC1` was 0%. The value for `CCCc1noc2c1/C(=N\O)CCC2` was 0%; that for `Cc1nc(S(=O)(=O)c2ccc(Br)cc2)nc2c1CCC2` was 5%; that for `C=CCNC(=O)CC12CC3CC(C1)CC(CC(=O)NCC=C)(C3)C2` was 1%.

On to `O=C(NC1CC1)C1=C[C@H](c2coc3ccccc3c2=O)C[C@H](OCCCCO)O1`, for which the inhibition of aptamer binding is 2%. The value for `O=C1[C@@H]2C(c3cccnc3)=NO[C@@H]2C(=O)N1c1ccc(Cl)cc1Cl` was 4%.
